Reference: the supplement of paper PMC12339681
Where a name gives a salt, the structure may show the parent alone.

test system: PBMC-derived induced microglia-like cells (piMGLC); experiment: synaptosome phagocytic index relative to DMSO control (fraction of DMSO); higher = more phagocytosis; conditions: concentration: 10 uM (2 uM for compounds listed in Table S2); pretreatment time: 24 h; assay time: 3 h

| SMILES | synaptosome phagocytic index |
| --- | --- |
| N#Cc1ccc(COC[C@H]2O[C@@H](n3c(NCc4ccc(Cl)c(Cl)c4)nc4c(N)ncnc43)[C@H](O)[C@@H]2O)cc1 | 0.479 |
| CN(C)C(=O)c1cc2cnc(Nc3ccc(N4CCNCC4)cn3)nc2n1C1CCCC1 [Ribociclib] | 0.78 |
| Cc1nc(N)nc(N)c1-c1ccc(Cl)c(Cl)c1 [Metoprine] | 1.25 |
| N[C@@H]1CONC1=O [D-Cycloserine] | 0.834 |
| CCN(CC)CC(=O)Nc1c(C)cccc1C [Lidocaine] | 0.907 |
| NCCCS(=O)(=O)O [Tramiprosate] | 1.14 |
| Cc1nc(-c2cccnc2)sc1C(=O)Nc1ccccc1-c1cn2c(CN3CCOCC3)csc2n1 | 0.157 |
| CC[C@@]1(O)C(=O)OCc2c1cc1n(c2=O)Cc2cc3c(CN(C)C)c(O)ccc3nc2-1 [Topotecan_(Hydrochloride)] | 0.354 |
| CCN(CC)CC#CCOC(=O)C(O)(c1ccccc1)C1CCCCC1 (stereo unspecified) [Oxybutynin] | 0.889 |
| CN1C(=O)C(Cc2c[nH]c3ccccc23)NC1=S (stereo unspecified) [Necrostatin-1] | 0.88 |
| OCCN1CCN(CCCN2c3ccccc3Sc3ccc(Cl)cc32)CC1 [Perphenazine] | 0.197 |
| O=C1CCC(N2C(=O)c3ccccc3C2=O)C(=O)N1 (stereo unspecified) [Thalidomide] | 0.811 |
| Cn1cc(-c2c[nH]c3ncnc(N4CCOCC4)c23)cc1C#N | 1.32 |
| CC(C(=O)O)c1cccc(C(=O)c2ccccc2)c1 (stereo unspecified) [Ketoprofen] | 0.731 |
| CS(=O)(=O)CCNCc1ccc(-c2ccc3ncnc(Nc4ccc(OCc5cccc(F)c5)c(Cl)c4)c3c2)o1 [Lapatinib] | 0.0755 |
| C[C@@H]1CN(c2cccnc2F)C(=O)c2cc(COc3ccc(Cl)cn3)nn21 | 1.13 |
| Cc1nc2n(c(=O)c1CCN1CCC(c3noc4cc(F)ccc34)CC1)CCCC2 [Risperidone] | 0.887 |
| Nc1nc(NC2CC2)c2ncn([C@H]3C=C[C@@H](CO)C3)c2n1 [Abacavir] | 1.15 |

| SMILES | synaptosome phagocytic index |
| --- | --- |
| C[C@]12CCCN1CC1=NNC(=O)c3cc(F)cc4[nH]c2c1c34 [Pamiparib] | 0.861 |
| O=C(O)Cc1ccccc1Nc1c(Cl)cccc1Cl [Diclofenac_(Sodium)] | 0.856 |
| O=C1c2cccc3c2[C@H](CCC3)CN1[C@@H]1CN2CCC1CC2 [Palonosetron_(Hydrochloride)] | 0.526 |
| CN[C@@H]1[C@H](O[C@H]2[C@H](O[C@H]3[C@H](O)[C@@H](O)[C@H](N=C(N)N)[C@@H](O)[C@@H]3N=C(N)N)O[C@@H](C)[C@]2(O)C=O)O[C@@H](CO)[C@H](O)[C@H]1O [Streptomycin_(sulfate)] | 0.697 |
| OCCOCCN1CCN(C(c2ccccc2)c2ccc(Cl)cc2)CC1 (stereo unspecified) [Hydroxyzine_(dihydrochloride)] | 0.957 |
| C[C@@]1(c2cc(NC(=O)c3ccc(C#N)cn3)ccc2F)C=CSC(N)=N1 [Atabecestat] | 0.547 |
| C[C@H](c1ccc(F)cc1CCCC(=O)O)N(c1cc(F)ccc1F)S(=O)(=O)c1ccc(Cl)cc1 | 0.385 |
| CN(C)CCc1c[nH]c2ccc(CS(=O)(=O)N3CCCC3)cc12 [Almotriptan_(malate)] | 0.882 |
| CN/C(=N\CCSCc1nc[nH]c1C)NC#N [Cimetidine] | 1.07 |
| Cc1nc2n(c(=O)c1CCN1CCC(c3noc4cc(F)ccc34)CC1)CCCC2O (stereo unspecified) [Paliperidone] | 0.852 |
| CC(C)Cc1ccc(C(C)C(=O)O)cc1 (stereo unspecified) [Ibuprofen] | 0.74 |
| CC(C)n1c(=O)n(C)c2cnc3cc(F)c(-c4ccc(OCCCN5CCCCC5)nc4)cc3c21 | 0.706 |
| CC(C)(S)[C@@H](N)C(=O)O [Penicillamine] | 0.328 |
| CNC(=O)c1cc(Oc2ccc3nc(N[C@@H]4CCCC[C@H]4O)sc3c2)ccn1 | 1.21 |
| CN(C)CCCN1c2ccccc2CCc2ccccc21 [Imipramine_(hydrochloride)] | 0.863 |
| CCn1ncc2c(NC3CCOCC3)c(-c3nnc(Cc4sc(C)nc4C)o3)cnc21 | 0.266 |
| O=C1N=C(O)NC1(c1ccccc1)c1ccccc1 [Phenytoin_(sodium)] | 0.725 |
| NCc1c[nH]c(=S)n1[C@H]1CCc2c(F)cc(F)cc2C1 [Nepicastat_(hydrochloride)] | 0.936 |
